# Laboratory results from the supplement of paper PMC10477191.
# ± gives the standard deviation of the averaged measurements.
# Columns and labels:
# Test in all cases: odor-evoked OSN spike response (post minus pre-stimulus); higher = stronger neuronal excitation
# Conditions in all cases: odor dilution: 10^-4
# [1] = test system: Drosophila ezoana antennal basiconic sensillum ab1
# How it was run: (§1)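 Spike frequency was compared between 1-second windows before and after each stimulus in Auto Spike software. That change, averaged over replicate sensilla, is the response. Each stimulus was a 500 ms air pulse over filter paper carrying 10 µl of odorant at 10^−4 in mineral oil or DMSO, delivered into a humidified, charcoal-filtered 1.5 l min^−1 stream. A tungsten electrode recorded at the base of antennal basiconic sensilla of restrained adult flies, with up to 3 sensilla per fly.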
# [2] = test system: Drosophila ezoana antennal basiconic sensillum ab3
# How it was run: as §1
# [3] = test system: Drosophila virilis antennal basiconic sensillum AB2
# How it was run: as §1
structure (smiles),measurement,setting,value
CC(C)=O [acetone],odor-evoked OSN spike response,[1],67.1 ± 24 spikes/s
same,odor-evoked OSN spike response,[2],63.3 ± 28 spikes/s
same,odor-evoked OSN spike response,[3],53.7 ± 24 spikes/s
